# Source: paper PMC4336329 (PLoS ONE, 2015)
# About 14,000 (4.5%) of roughly 310,000 compounds showed an effect of 50% or more. Effects have a minus sign here. This excerpt belongs to a sample that is enriched for strong results.
# Molecular target: human ether-à-go-go-related gene (hERG) potassium channel (human, UniProt Q12809)
# Test: primary screen, population patch clamp on CHO cells stably expressing hERG; higher = less effect of the substance
# 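Note: peak tail current of the secondary pulse compared with the same well before compound.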
# human ether-à-go-go-related gene (hERG) potassium channel, sequence (Q12809 whole entry, looked up): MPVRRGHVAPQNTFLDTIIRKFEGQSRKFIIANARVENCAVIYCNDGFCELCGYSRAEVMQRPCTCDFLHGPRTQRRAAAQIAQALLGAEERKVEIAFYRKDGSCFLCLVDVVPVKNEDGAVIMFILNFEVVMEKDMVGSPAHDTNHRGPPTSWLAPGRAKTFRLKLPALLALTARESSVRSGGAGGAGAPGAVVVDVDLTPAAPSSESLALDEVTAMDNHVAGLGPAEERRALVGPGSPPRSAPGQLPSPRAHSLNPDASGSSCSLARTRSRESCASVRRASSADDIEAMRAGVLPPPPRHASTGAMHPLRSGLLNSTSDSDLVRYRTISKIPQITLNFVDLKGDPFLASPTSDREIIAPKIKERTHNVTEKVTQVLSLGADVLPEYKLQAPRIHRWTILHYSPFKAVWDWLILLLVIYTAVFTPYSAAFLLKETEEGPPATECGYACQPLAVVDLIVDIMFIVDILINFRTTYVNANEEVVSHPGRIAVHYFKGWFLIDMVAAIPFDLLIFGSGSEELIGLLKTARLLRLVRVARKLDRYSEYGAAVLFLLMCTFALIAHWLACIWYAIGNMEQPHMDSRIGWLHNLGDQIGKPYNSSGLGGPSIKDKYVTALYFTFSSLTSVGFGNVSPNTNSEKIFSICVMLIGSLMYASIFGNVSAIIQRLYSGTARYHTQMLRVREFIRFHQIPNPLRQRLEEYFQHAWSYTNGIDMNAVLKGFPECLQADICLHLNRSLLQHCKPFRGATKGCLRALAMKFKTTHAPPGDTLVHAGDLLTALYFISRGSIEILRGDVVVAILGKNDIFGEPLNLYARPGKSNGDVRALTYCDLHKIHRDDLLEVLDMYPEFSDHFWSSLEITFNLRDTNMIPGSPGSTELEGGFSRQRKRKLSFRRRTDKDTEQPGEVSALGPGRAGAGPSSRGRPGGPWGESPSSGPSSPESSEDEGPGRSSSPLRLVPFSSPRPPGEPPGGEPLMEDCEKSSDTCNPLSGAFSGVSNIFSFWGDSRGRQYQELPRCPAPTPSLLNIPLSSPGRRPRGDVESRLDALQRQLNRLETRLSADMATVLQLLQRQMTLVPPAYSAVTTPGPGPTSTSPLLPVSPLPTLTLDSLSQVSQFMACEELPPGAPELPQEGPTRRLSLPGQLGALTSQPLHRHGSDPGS
row,Structure (SMILES),"hERG current change (%, negative = inhibition) at 10uM [%]"
1,O=C(COC(=O)c1cccc(F)c1)NC1CC1,41.8
2,CCOc1ccc(S(=O)(=O)N(C)c2ccc(OCC(=O)NCc3cccnc3)cc2)cc1,-21.5
3,CCCCC1=CC2=CC(=O)C(C)(OC(=O)CC)C(=O)C2=CN1CCc1c[nH]c2ccccc12 (stereo not shown),-3.97
4,CCOc1ccccc1NC(=O)N1CCC(n2nnc3cc(C)ccc32)CC1,-53.9
5,Cc1ccccc1NS(=O)(=O)c1cccc2nonc12,2.34
6,O=[N+]([O-])c1ccc2[nH]nc(-c3ccccc3)c2c1,9.26
7,O=C1NC(=O)N(c2ccccc2)C(=O)/C1=C\c1ccc2c3c(cccc13)CC2,-20.4
8,Cc1ccc(O)c(C(CC(=O)NC(C)C)c2ccccc2)c1 (stereo not shown),6.85
9,O=C(NCc1ccccc1)c1cccc(S(=O)(=O)N2CCCCC2)c1,-52.5
10,Cn1c(=O)c2c3c(sc2n2c(SCc4ccccc4)nnc12)CCCC3,-9.93
11,Cn1cc2cccc([N+](=O)[O-])c2n1,2.69
12,CCS(=O)(=O)Nc1ccc(C2=NN(C(=O)c3ccco3)C(c3ccco3)C2)cc1 (stereo not shown),-7.66
13,COc1c2ccccc2c(OC)c2ccccc12,12.9
14,COCCn1c(=S)[nH]c2cc(C(=O)NCCc3ccccc3)ccc2c1=O,-2.2
15,CCCN1Cc2cccc(C(=O)NC(CC(=O)OCC)c3ccc(OCC)c(OC)c3)c2C1=O (stereo not shown),-31.2
16,CC(C)c1ccc2oc(=O)cc(CN3CCCCC3)c2c1,-12.8
17,COc1ccc(OC)c(S(=O)(=O)N(C)CC(=O)Nc2ccccc2OC)c1,-20.2
18,COc1ccc(-c2csc3ncnc(N4CCN(C(=O)c5ccco5)CC4)c23)cc1,-75.3
19,CN(c1ccccc1)S(=O)(=O)c1ccc(Cl)c(C(=O)OCC(=O)NCc2ccco2)c1,-25
20,CN(CC(=O)O/N=C(\N)c1ccccn1)S(=O)(=O)c1ccccc1,-4.98
21,c1cc(C2CCN(Cc3nc(-c4ccc5c(c4)OCO5)no3)CC2)ccn1,-19.7
22,COc1ccccc1C(=O)NNc1ncc(C)s1.Cl,-0.745

row,Structure (SMILES),"hERG current change (%, negative = inhibition) at 10uM [%]"
1,O=C(NCCc1ccc(F)cc1)C(=O)NCC1CCCN1S(=O)(=O)c1cccs1 (stereo not shown),-57.6
2,COc1ccc(C(CNC(=O)COc2ccc(Br)cc2F)N2CCCC2)cc1 (stereo not shown),-78.6
3,COc1cccc(C(=O)NCCCN2CCN(CCCNC(=O)c3cccc(OC)c3)CC2)c1,-85.4
4,CC(C)N(C(=O)CSc1nnc(NC(=O)C2CCC2)s1)C(C)C,-11.1
5,COc1ccc(CNC(=O)Cn2nc(Cc3cccnc3)c3ccccc3c2=O)cc1,-43.3
6,CC(=O)c1ccc(C(=O)Nc2nnc(-c3ccc(Cl)cc3)o2)cc1,4.1
7,NS(=O)(=O)c1ccc(NC(=O)c2ccc3c(c2)OCO3)cc1,11.3
8,COc1ccc(COC(=O)c2c(C)nn(-c3ccccc3)c2Cl)cc1,4.32
9,Cc1ccc(C(=O)OCC(=O)NCc2ccco2)cc1,-8.9
10,CC(OC(=O)C1CCC(=O)N1)C(=O)Nc1cc(Cl)cc(Cl)c1 (stereo not shown),2.72
11,Nn1c(COc2ccccc2)nnc1SCc1cc(=O)[nH]c2ccccc12,-14.3
12,CC(=O)N1CCC(O)(c2cccc(C(F)(F)F)c2)CC1,12.7
13,CN(CC1CCN(CCc2cccc(C(F)(F)F)c2)CC1)C(=O)c1ccc(F)cc1,-70.8
14,CNC(=O)c1ccsc1NC(=O)CCS(=O)(=O)c1ccc(Cl)cc1,-18.1
15,Nc1ccccc1Cl,10.3
16,O=C(NCc1ccc(Cl)cc1)c1ccc(NC(=O)C2CCCO2)cc1 (stereo not shown),13.2
17,COc1ccc(-c2cc(C(=O)N3CCCC3)c3ccccc3n2)cc1,-2.31
18,CS(=O)(=O)c1ccc2nc(NC(=O)c3ccc(N4CCCC4=O)cc3)sc2c1,13.3
19,COc1ccc(N2C(=O)CC(N3CCCCC3)C2=O)cc1 (stereo not shown),18.6
20,O=C(Nc1cccc(Cl)c1)Nc1cnccn1,29.1
21,O=C(C1CCC1)N1CCN(S(=O)(=O)c2ccc(F)cc2)CC1,11.4
